The structures appear in SMILES notation. The source made the active and inactive calls.

The experiment can be described thus: CREB reporter modulators without forskolin, primary screen, cell-based, PC12, CRE-LacZ reporter, unstimulated (AID 1145). As to conditions: no forskolin, luminescence, 4.5 h, higher = more signal, called active from +8 up or from −8 down.
For `C[C@@H](c1ccccc1)N1C(=O)[C@H]2[C@H]3[C@H](O)[C@H](O)CC(=NO[C@@H]4O[C@H](CO)[C@@H](O)[C@H](O)[C@H]4O)[C@H]3CC[C@H]2C1=O`, the z-score was -0.294 (inactive).

As to `CCOC(=O)CCN1C(=O)[C@H]2[C@H]3[C@H](O)[C@H](O)CC(=NOCc4ccccc4)[C@H]3CC[C@H]2C1=O`, the z-score is -0.295 (inactive).

For `CO[C@H]1COC(=O)[C@@H](C)COC(=O)[C@H](COCc2ccccc2)NC(=O)CC=C[C@H]1C`, the z-score is -0.567 (inactive).

As to `COc1cccc([C@H]2Oc3ccc(OC)cc3C(=NO[C@@H]3O[C@H](COC(C)=O)[C@@H](OC(C)=O)[C@H](OC(C)=O)[C@H]3OC(C)=O)[C@@H]2O)c1`, the z-score is 0.336 (inactive).

For `CCOC(=O)[C@H](CC(C)C)NC(=O)CCC1CC(OC(=O)NCc2ccc3c(c2)OCO3)CC2(CCCC(COC(=O)NCc3cccc(C(F)(F)F)c3)O2)O1` (stereo partly drawn), the z-score is 0.11 (inactive).

`CCN1C(=O)[C@H]2[C@H]3[C@H](O)[C@H](O)CC(=NOCC(C)C)[C@@H]3CC[C@H]2C1=O`: the z-score is -0.929 (inactive).

For the molecule `COC(=O)[C@H](C)NC(=O)CCC1CC(OC(=O)NCCc2ccc(F)cc2)CC2(CCCC(COC(=O)NCCC(C)C)O2)O1` (stereo partly drawn), the z-score is 0.109 (inactive).

Take `C=CC[C@@H]1C=C[C@H](ON=C(C)CCN2CCc3nc(-c4ccccc4)c(-c4ccccc4)cc3C2)[C@@H](CO)O1`: the z-score is -0.0033 (inactive).
